From PubChem BioAssay
Sampled rows, rich in hits. Any-hit rate of the full collection: about 7.4%.
NPC1 promoter act – activators of NPC1 promoter | AID 485313 | Potency, µM (titrated, usually from 9.22 µM), for the others: top-dose activation, usual class: activators | Huh7 NPC1 promoter luciferase reporter, 24 h | 2.4% of 320,000 active; further: % of control where 0% means no effect; nearly all actives have a fitted effect of over 60% in size
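Readout is luciferase luminescence, reflecting NPC1 promoter activation in stably transfected Huh7 cells after 24 h compound exposure at 37 °C in reduced-serum medium with 10% FBS.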
ELG1 genotoxic – genotoxicity induction in ELG1-luciferase HEK293T cells; HEK293T ELG1-luciferase reporter, luminescence, 16 h; Potency, µM (highest dose often 46 µM), for inactives: at the highest dose activity change, positive = activation, most hits filed as activators; 1.3% of 330,000 active; further: % of control where 0% means no effect; nearly all actives have a fitted effect of over 60% in size
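Screening used a luciferase reporter fused to human ELG1 in HEK293T cells. Luminescence was read on a CCD plate imager after 16 hr exposure and 30 min ONE-Glo incubation.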
FLuc counter – counter-screen for miR-21 project: firefly luciferase inhibitors or activators; P08659; purified FLuc, Km substrates, luminescence inhibition; Potency, µM (top dose mostly 57.5 µM), inactives show at the top dose activity change, negative = inhibition, actives largely listed as inhibitors; 6.9% of 360,000 active; AID 588342;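 further: plate controls were vehicle for no effect and reference inhibitor for full effect; nearly all actives have a fitted effect of over 55% in size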
Target sequence (P08659 whole entry, looked up): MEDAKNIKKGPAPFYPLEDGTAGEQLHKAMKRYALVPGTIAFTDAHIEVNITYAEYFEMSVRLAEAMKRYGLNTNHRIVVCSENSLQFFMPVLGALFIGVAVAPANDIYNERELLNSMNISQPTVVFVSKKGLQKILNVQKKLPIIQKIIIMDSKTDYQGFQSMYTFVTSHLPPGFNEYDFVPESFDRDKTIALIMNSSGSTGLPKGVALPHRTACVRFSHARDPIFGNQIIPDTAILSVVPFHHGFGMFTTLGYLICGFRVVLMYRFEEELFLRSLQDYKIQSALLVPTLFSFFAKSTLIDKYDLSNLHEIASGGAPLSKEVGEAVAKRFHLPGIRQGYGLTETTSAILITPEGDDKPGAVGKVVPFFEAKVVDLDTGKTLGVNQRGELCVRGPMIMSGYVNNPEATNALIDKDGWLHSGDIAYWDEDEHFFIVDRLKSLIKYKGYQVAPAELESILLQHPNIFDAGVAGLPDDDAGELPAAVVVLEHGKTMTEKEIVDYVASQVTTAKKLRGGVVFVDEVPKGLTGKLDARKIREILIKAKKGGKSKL
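Purified P. pyralis luciferase (10nM final) with 10uM D-luciferin and 10uM ATP (Km levels) in 50mM Tris acetate pH 7.5, 10mM Mg acetate, 0.01% Tween-20, 0.05% BSA; qHTS 6-point titration, ~60 µM downward; luminescence read.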
SMN2 splice enh – increases expression of the SMN2 splice variant. HEK293 SMN2-luciferase splicing reporter, luminescence, 30-36 h. Potency, µM (top dose mostly 46.1 µM), without a hit: top-dose activity change, positive = activation, usual class: activators. 2.8% of 210,000 active; further: % of control where 0% means no effect; nearly all actives have a fitted effect of over 55% in size
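HEK293 cells carry an SMN2 minigene-luciferase reporter in which exon 7 inclusion puts luciferase in frame. Cells were seeded at 2000 cells/well, attached for 10-12 hours, then exposed to compounds for 30-36 hours at 37C before ONE-Glo luminescence.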
Rab9 prom act – Rab9 promoter activation; 2.8% of 320,000 active; Potency, µM (top dose mostly 9.22 µM), inactives show top-dose activation, negative = inhibition, usual class: activators; Huh7 Rab9 promoter-luciferase reporter, luminescence, 24 h; AID 485297; further: % of control where 0% means no effect; nearly all actives have a fitted effect of over 60% in size
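Huh7 cells stably carrying Rab9 promoter–luciferase reporter, plated 1500 cells/well, compound added after 2 h and incubated 24 h at 37 °C; luciferase luminescence then read after 10 min with detection reagent.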
* marks the source's active call; other numbers are inactive results; ? = inconclusive; . = no result given; [ ] = another dose, or the depositor's remark. The call rests on the fitted dose curve; in most records, active means well fitted curve in the direction sought with a large enough effect; inconclusive means small, poorly fitted or top-dose-only effect, or another doubt; inactive means no such curve, though single readings can be large; an effect the other way counts as inactive or inconclusive. Potency means the concentration at half of the fitted maximal effect.

SMILES	NPC1 promoter act	ELG1 genotoxic	FLuc counter	SMN2 splice enh	Rab9 prom act
CC(C)C(=O)Nc1nc2cc3c(cc2s1)OCO3	?	18µM*	13µM*	-7%	?
CC(=O)c1c(C)[nH]c(C(=O)Nc2nc(-c3ccccc3)c(C)s2)c1C	?	9%	3µM*	.	?
Cc1ccc(C2=Nc3ccccc3S[C@@H](c3cccc([N+](=O)[O-])c3)C2)cc1	.	.	.	-3%[9.22 µM]	.
CC(=O)Nc1cccc(NC(=O)Cc2nc(-c3ccccc3)sc2-c2ccc(C)cc2)c1	-3%	3%	21µM*	15%	8%
COc1cc(OC)c(C(=O)OCC(=O)c2cc(C)n(CC3CCCO3)c2C)cc1OC (stereo not given)	-1%	2%	21µM*	7%	3%
COc1ccccc1N1CCN(/N=C/c2cccc(OC)c2OC)CC1	-1%	4%	?	7%	11%
O=C(O)c1cccc(NC(=O)c2cccc(S(=O)(=O)N3CCCCC3)c2)c1	?	?	6µM*	24%	2.8µM*
COc1ccc(N=Nc2[nH]c3ccc(C)cc3c2O)cc1	7%	13%	-11%	0%[1.84 µM]	24%
CCc1cc(C(=O)OC)c(NC(=O)CSc2nccn2C)s1	1%	-1%	3%	.	0%
CCN1CCN(S(=O)(=O)c2ccc(OC)c(NC(=O)c3ccccc3)c2)CC1	-4%	-1%	5%	.	3%
Cn1ncc(Cl)c1C(=O)Nc1ccc2c(c1)CCC2	26%	-2%	?	.	?
O=C(Nc1cc(Cl)ccc1-n1cncn1)c1cc(F)c(F)c(F)c1F	12%	-12%	-2%	.	-4%
O=C(NCCCn1ccnc1)c1cc2ccccc2oc1=O	1%	2%	-9%	25%	10%
CC(=O)Nc1ccc(NC(=O)CSc2nnc3ccc(-c4cccnc4)nn23)cc1	-2%	3%	?	.	-6%
CCOc1ccc(S(=O)(=O)N2CCC(C(=O)NC3CC3)CC2)cc1C	-2%	-1%	0%	.	-2%
O=C(NC(=S)Nc1nc2ccc(F)cc2s1)c1ccco1	6%	?	1.3µM*	10µM*	2.5µM*
CC(C)COc1cccc(C(=O)N(C)CC(=O)Nc2cccc3ccccc23)c1	.	-4%	.	.	.
Cc1nc(-c2cccc(NC(=O)c3ccco3)c2)cs1	0%	9%	?	.	11%
O=C(N/N=C\c1cccc(O)c1)c1ccncc1	.	.	.	-3%[9.22 µM]	.
Cc1ccc(NC(=O)c2ccc(CSc3ccccn3)cc2)c(O)c1	12%	0%	24µM*	.	11%
O=c1nc(Nc2cccc(Cl)c2)oc2cc(Cl)oc(=O)c12	18%	6%	13µM*	.	-2%
O=C(Nc1ccccc1)Nc1ccc(Oc2cccnc2)nc1	27%	6%	13µM*	.	25%
CNC(=O)Nc1ccc2nc(C)oc2c1	-7%	0%	3%	.	-9%
COc1ccc(NC(=O)c2cc3ccccc3o2)cc1OC	7%	?	15µM*	.	?
Cc1c(Cl)ccc2sc(NC(=O)c3ccco3)nc12	2.8µM*	?	5.4µM*	.	4µM*
SMILES	NPC1 promoter act	ELG1 genotoxic	FLuc counter	SMN2 splice enh	Rab9 prom act
Cc1nnc(NC(=O)c2ccc(N3CCCC3=O)cc2)s1	?	?	24µM*	.	2.2µM*
Cc1cc(Cl)c(OCCCCN2CCOCC2)c(Br)c1	1%	1%	-11%	2%	3%
COc1ccc(CCNC(=O)C(=O)NCc2ccc(Cl)cc2)cc1OC	-2%	?	-2%	-29%	2%
O=C(CCN1C(=O)c2ccccc2S1(=O)=O)Nc1ccc(Cl)cc1	-6%	2%	-7%	.	6%
O=C1C2C3C=CC(C4CC34)C2C(=O)N1c1cccc2ccccc12 (stereo not given)	14%	4%	6.7µM*	.	10%
Nn1c(SCC(=O)N2CCN(S(=O)(=O)c3ccc(Cl)cc3)CC2)nnc1-c1cccs1	-2%	0%	0%	-18%	-7%
COC(=O)c1c(NC(=O)c2ccccc2C(=O)O)sc2c1CCCC2	.	.	12µM*	12%	.
O=C1CC(c2ccccc2)CC(O)=C1C=Nc1cccc(Cl)c1 (stereo not given)	-6%	1%	7.6µM*	-3%[1.84 µM]	-6%
S=C(N/N=C/c1ccco1)NC1CC2CCC1C2 (stereo not given)	?	?	19µM*	.	?
Cc1cc(=O)oc(C)c1C(=O)OCC(=O)c1ccc(Cl)cc1	18%	5%	12µM*	-14%	27%
Cc1ccccc1N1CCN(C(=O)CCN2C(=O)c3ccccc3C2=O)CC1	1%	5%	17µM*	4%	17%
Cc1cccc(NC(=O)CCNC(=O)c2ccc(Br)cc2)c1	27%	?	13µM*	.	?
